# Bioassay records deposited in PubChem by National Center for Advancing Translational Sciences (NCATS).
# Rows were chosen to be rich in hits. Some 21% of all compounds tested hit in one or more screens of this group.
# Pf growth 48h: P. falciparum growth inhibition at 48 hours (one generation) | P. falciparum luciferase growth in erythrocytes, 48 h | Potency, µM (titrated, usually from 28.7 µM), hits mostly inhibitors | hit rate 5.9% among 310,000
#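 First compound was added to culture medium, then infected red cells at 0.1% parasitemia and 2% hematocrit (final). After incubation at 37 C under 5% CO2, luciferase detection reagent was dispensed and light output recorded.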
# Pf growth 96h: P. falciparum growth inhibition at 96 hour, primary screen for plastid delayed-death inhibitors | P. falciparum luciferase reporter growth, 96 h | Potency, µM (doses to about 28.7 µM), usual class: inhibitors | hit rate 6.9% among 320,000
#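 Erythrocytes infected with luciferase-expressing P. falciparum were dispensed at 2% hematocrit and 0.05% parasitemia (final), then incubated with compounds 96 hours at 37 C in 5% CO2. Luminescence after detection reagent addition reported growth.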
# Shiga toxin inh: blocks Shiga toxin action in Vero cells; hit rate 9.2% among 290,000; AID 2315; inhibition, % at 38.7 µM; Vero cells, Shiga toxin protein synthesis inhibition reporter; in the data active = inhibition mostly above about 28%, no sharp cut-off; inactive = mostly below about 43%
# AMA1 RON2 block: disrupts binding of P. falciparum AMA1 to RON2 | AlphaScreen AMA1-biotinylated RON2 peptide binding | hit rate 0.2% among 360,000 | AID 720542 | Potency, µM (series often up to 58.2 µM), hits mostly inhibitors; also: nearly all actives have a fitted effect of over 45% in size
#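 AMA1 (3D7) with his tag at 25 nM final met compounds first, then biotinylated RON2 peptide at 25 nM; detection used donor plus acceptor beads, 10 µg/mL apiece, read by AlphaScreen after 30 min at room temperature.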
# Cycloheximide cs: counter-screen for Shiga toxin inhibitors: cycloheximide protein synthesis inhibition | cell reporter, cycloheximide protein synthesis inhibition counterscreen | max response, % | hit rate 12% among 300,000 | AID 2314; in the data active = max response mostly above about 13%, no sharp cut-off; inactive = mostly below about 14%; also: read at 38.3 µM for the half of the compounds with a filed dose
# HCV inh: inhibitors of hepatitis C virus infection; Huh7.5.1 HCVcc-Cre infection, luciferase reporter, 44 h; Potency, µM (top dose mostly 41.8 µM), hits mostly inhibitors; hit rate 3.4% among 340,000
#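 Compounds are dispensed onto cells plated 4 h earlier at 1,000 per well, with HCVcc-Cre virus (about 0.5 moi) added next. Following 44 h of culture, luminescent signal is measured for 15 sec after 15 min with substrate at room temperature.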
# Numbers stand for hits; 0 = inactive; ? = inconclusive; - = no result given; [ ] = remark or other dose. Unless noted, calls follow the shape of the dose curve; as a rule, active = well fitted curve in the direction sought with a large enough effect; inconclusive = small, poorly fitted or top-dose-only effect, or another doubt; inactive = no such curve, though single readings can be large; an effect the other way counts as inactive or inconclusive.
SMILES,Pf growth 48h,Pf growth 96h,Shiga toxin inh,AMA1 RON2 block,Cycloheximide cs,HCV inh
CC1CC(C)CN(S(=O)(=O)c2ccc(C(=O)N3CCN(c4ccccc4)CC3)cc2)C1 (stereo not given),?,?,0,0,0,10µM
Cc1ccc([N+](=O)[O-])cc1S(=O)(=O)N1CCN(C)CC1,0,0,0,0,0,0
CCc1ccccc1NC(=O)CNC(=O)c1cn(Cc2ccccc2)nc1-c1cccnc1,?,5.9µM,-,0[11.6 µM],-,0
CCCc1nc2cc(C)c(Br)c(C)n2c1Cc1ccc(OC)cc1C,-,-,-,0,-,-
CN1CCN(/N=C/c2ccc(N(c3ccccc3)c3ccccc3)cc2)CC1,?,?,0,0,0,?
S=C(NCCc1ccccc1)N/N=C/c1ccccc1Cl,0,0,0,0[2.32 µM],10.8,0
N#Cc1c(-c2ccco2)cc(-c2cccnc2)nc1N,0,0,0,0,0,11µM
O=C(NN=Cc1cc([N+](=O)[O-])ccc1O)c1cccc2ccccc12,-,-,-,0,-,?
CC(O)(CC(=O)CC(=O)c1ccccc1)c1ccccc1 (stereo not given),-,-,-,0,-,?
CCN(CC)c1ccc2cc(C(=O)c3cccs3)c(=O)oc2c1,-,-,-,0,-,-
COc1ccc(C(=O)NCc2nnc(SCC(=O)N3CCCC3)o2)cc1OC,0,0,0,0,0,0
O=C(CSc1nccn1Cc1ccc(F)cc1)NC1CCCC1,0,0,0,0,0,0
Nc1ccccc1OCCOc1ccccc1N,-,0,0,0,20,0
Cc1ccc(C2=NN(CC(=O)O)C(=O)CC2)cc1,-,0,0,0,0,0
Cn1ccc(C(=O)Oc2ccc(C(=O)Nc3ccc(F)cc3F)cc2)n1,0,0,0,0,26,0
NC(=O)c1cccc(-c2cc(Nc3ccc(OC(F)(F)F)cc3)ncn2)c1,13µM,15µM,0,0,13,?
O=C1CC(c2ccc(F)cc2)Sc2nc(C34CC5CC(CC(C5)C3)C4)nn21 (stereo not given),0,0,0,0[2.32 µM],0,0
CC1CCN(CCC(=O)Nc2ccc(Br)cc2)CC1,-,-,-,0,-,?
CCOc1cc(NC(=O)c2ccccn2)c(OCC)cc1NC(=O)CC(C)C,13µM,3.7µM,0,0,0,?
CCCC(=O)c1ccc(-c2ccccc2)cc1,0,0,84,0,28,0
CCC1=C[C@@H]2CN(C1)Cc1c([nH]c3ccccc13)[C@@](C(=O)OC)(c1cc3c(cc1OC)N(C)[C@@H]1[C@@](O)(C(=O)OC)[C@H](OC(C)=O)[C@]4(CC)C=CCN5CC[C@]31[C@@H]54)C2,0.477µM,0.849µM,-,-,-,-
Cc1ccc2c(c1)c1nnc(SCC(=O)N3CCCc4ccccc43)nc1n2CC(=O)O,0,0,76,0,32,0
CC(C)CC(N)c1csc(NC(=O)C(c2ccccc2)c2ccccc2)n1 (stereo not given),-,-,-,0,-,-
COc1ccccc1/C=C/C(=O)Nc1cccnc1Cl,0,0,51,0,30,0
CCCCCC(=O)N1CCN(c2ccc(C(C)=O)cc2F)CC1,0,7.4µM,0,0,0,0
SMILES,Pf growth 48h,Pf growth 96h,Shiga toxin inh,AMA1 RON2 block,Cycloheximide cs,HCV inh
OCCN1CCN(c2ncnc3c2ncn3[C@H]2CN(Cc3ccncc3)C[C@@H](CO)O2)CC1,-,-,-,0,-,-
CCN=c1sc(C(=O)NCCc2ccccc2)cc(=O)n1CC,?,0,97.3,0,47.0,0
Cn1cc(CN2CC3C[C@@H]4CC2C[C@H](C3)C4)c(-c2ccc3c(c2)OCCO3)n1,0,12µM,0,0,0,0
COc1ccc(N2C(=O)N3[C@H](c4ccc(Cl)cc4)[C@@H]4C(=O)N(C5CCCCC5)C(=O)[C@@H]4[C@]3(C)C2=O)cc1,?,2.3µM,0,0,0,0
OCC1O[C@H](OC2C(CO)O[C@@](O)(CO)C2O)C(O)C(O)C1O (stereo not given in full),0,0,-,-,-,-
CC(C)C1C(c2ccccc2)N(C)C(c2ccccc2)CC1(O)c1ccccc1 (stereo not given),?,-,0,0,0,0
COc1ccccc1C(=O)NCCCNC(=O)c1cccnc1,0,0,0,0,0,0
COc1cccc(Nc2nc(-c3sc(NC(=O)c4ccccc4)nc3C)cs2)c1,5.2µM,4.1µM,71,0,0,0
Cn1cccc1CC(=O)N/N=C/c1ccc(Cl)cc1,0,0,26,0,16,0
